In PubChem BioAssay (EPA / NIEHS):
Inconclusive results are not listed. Calls of active or inactive are those of the source. The calls were made as follows: active = hit-call score of the fitted dose curve at least 0.9, where 1 is the maximum; inconclusive = response in the unintended direction; inactive = score below 0.9.

read-out: ABC Transporter (ABCB11), ABCB11 (gene 8647); experiment: CLD_ABCB11_48hr: CellzDirect (CLD) Gene Expression Assay for ABC Transporter (ABCB11) at 48 hours (AID 2283697)
Protocol: CLD_48hr is a cell-based, multiplexed-readout assay that uses hepatocyte, a human liver primary cell, with measurements taken at 48 hours after chemical dosing in a 96-well plate.CLD_ABCB11_48hr is one of 16 assay component(s) measured or calculated from the CLD_48hr assay. It is designed to make measurements of mRNA induction, a form of inducible reporter, as detected with chemiluminescence signals by Quantitative Nuclease Protection Assay (qNPA) technology.Data from the assay component CLD_ABCB11_48hr was analyzed at the endpoint, CLD_ABCB11_48hr, in the positive analysis fitting direction relative to DMSO as the negative control and baseline of activity. Using a type of inducible reporter, gain-of-signal activity can be used to understand changes in the reporter gene as they relate to the gene ABCB11. Furthermore, this assay endpoint can be referred to as a primary readout. To generalize the intended target to other relatable targets, this assay endpoint is annotated to the transporter intended target family, where subfamily is ABC transporter.
Human hepatocyte cultures were treated daily for two consecutive days with fresh dosing solutions containing appropriate concentrations of the 320 ToxCast chemicals (chemical identities were blinded to CellzDirect and other ToxCast collaborators), vehicle control (0.2% DMSO), and positive control inducers as summarized in Table 1. Due to the large number of treatment groups and chemicals examined, the ToxCast chemicals were divided into two groups (spanning two independent cultures of hepatocytes from separate donor preparations (Hu778: ToxCast plates 1 and 2; Hu776: ToxCast plates 3 and 4). Each preparation of human hepatocyte cultures was treated with respective vehicle control, medium only control, set of six positive controls/reference chemicals for the five hepatic receptor pathways, and a subset of eight of the ToxCast chemicals (indoxacarb, pyrithiobac-sodium, norflurazon, cyhalofop-butyl, methomyl, thiram, acetochlor, and propiconazole). These replicate data, coupled with internal replicates designed within the blinded ToxCast chemical library, provided additional data to evaluate interindividual differences between hepatocyte preparations and their potential impact on chemical profiles.Cell morphology and integrity were evaluated using phase-contrast microscopy as an indicator of hepatocyte cell health (Tyson & Green, 1987). Cultures for each treatment group (i.e., media, vehicle [0.2% DMSO], positive control inducers [multiple concentrations], and the ToxCast chemicals [multiple concentrations]) were observed and cell morphology was assessed relative to vehicle control cultures at each harvest time point (0, 6, 24, or 48 h). […] Images were evaluated at the conclusion of the study to assess changes in cell integrity and account for the effects of chemical exposure on uncharacteristic changes in concentration-dependent gene expression profiles. The results from these determinations of apparent cytotoxicity were annotated (yes/no) alongside the corresponding qNPA data for reference.At the conclusion of each treatment period, hepatocyte cultures (96-well) were washed with 1 volume of HBSS, lysed by addition of 25 ul ArrayPlate lysis buffer (HTG, Tucson, AZ), and 70 ul/well of Denaturation Oil, denatured by incubation at 95C for 10 min, and frozen at approximately -70C until analysis by nuclease protection assay (qNPA) (Roberts et al., 2007). For qNPA analysis, cell lysates were thawed at 50C for approximately 30 min, qNPA probes were added, and samples were incubated at 95C for 10 min to begin the detection process by denaturing the target RNA, dissociating the duplexes and secondary structure hybridization. At the conclusion of the hybridization period, S1 nuclease reagent was added to each sample to digest all nonprotected nucleotides at 50C for 60-90 min. […]

Row | Compound | outcome
1 | O=C(O)c1c(Cl)ccc2cc(Cl)cnc12 | inactive
2 | COP(=O)(OC)O/C(C)=C/C(=O)N(C)C | inactive
3 | COC(=O)NS(=O)(=O)c1ccc(N)cc1 | inactive
4 | Cc1nc(N(C)C)nc(OC(=O)N(C)C)c1C | inactive
5 | Nc1c(Cl)c(F)nc(OCC(=O)O)c1Cl | inactive
6 | COP(=S)(OC)SCn1nnc2ccccc2c1=O | inactive
7 | CC(C)C1(C)N=C(c2ncccc2C(=O)O)NC1=O (stereo not given) | inactive
8 | COCc1cnc(C2=NC(C)(C(C)C)C(=O)N2)c(C(=O)O)c1 (stereo not given) | inactive
9 | C=C(C)CN(CC)c1c([N+](=O)[O-])cc(C(F)(F)F)cc1[N+](=O)[O-] | inactive
10 | COc1ccc(-c2ccccc2)cc1NNC(=O)OC(C)C | inactive
11 | CCOP(=O)(OCC)Oc1nc(Cl)c(Cl)cc1Cl | inactive
12 | CO/N=C(/C1=NOCCO1)c1ccccc1Oc1ncnc(Oc2ccccc2Cl)c1F | inactive
13 | Clc1nc(Cl)nc(Nc2ccccc2Cl)n1 | inactive
14 | OC(c1ccc(Cl)cc1)(c1ccc(Cl)cc1)C(Cl)(Cl)Cl | inactive
15 | N#CN=C1SCCN1Cc1ccc(Cl)nc1 | inactive
16 | O=C1C2CC=CCC2C(=O)N1SC(Cl)(Cl)Cl (stereo not given) | inactive
17 | CS(=O)(=O)c1ccc(C(=O)C2C(=O)CCCC2=O)c([N+](=O)[O-])c1 | inactive
18 | COCC(C)N(C(=O)CCl)c1c(C)csc1C (stereo not given) | inactive
19 | CCCC(=NOCC)C1=C(O)CC(CC(C)SCC)CC1=O (stereo not given) | inactive
20 | CCNC(=O)NC(=O)C(C#N)=NOC | inactive
21 | O=c1n(Cl)c(=O)n(Cl)c(=O)n1Cl | inactive
22 | COC(=O)NC(=S)Nc1ccccc1NC(=S)NC(=O)OC | inactive
23 | COc1cc(OC)nc(NC(=O)NS(=O)(=O)c2ncccc2OCC(F)(F)F)n1 | inactive
24 | CCOc1nc(C(Cl)(Cl)Cl)ns1 | inactive
25 | O=P(O)(O)CCCl | inactive
